# Screens: PubChem, National Center for Advancing Translational Sciences (NCATS)
# VACV Venus inh: vaccinia inhibition (Venus reporter); Vaccinia virus Venus reporter expression, fluorescence; Potency, µM (doses to about 36.5 µM), actives largely listed as inhibitors; 330,000 tested, 0.46% active; AID 720580; calls by dose curve; tested in A549 cells; also: nearly all actives have a fitted effect of over 30% in size
# FMDV inh: antivirals against foot and mouth disease virus. 410,000 tested, 1.2% active. AID 1159524. FMDV antiviral cell-based qHTS. Potency, µM (highest dose often 57.9 µM), most hits filed as inhibitors; calls by dose curve; tested in HEK293T cells; also: read-out not given here; nearly all actives have a fitted effect of over 45% in size
# HCV inhibitor: blocks hepatitis C virus | Huh7.5.1 HCVcc-Cre infection, luciferase reporter, 44 h | Potency, µM (series often up to 41.8 µM), most hits filed as inhibitors | 340,000 tested, 3.4% active | AID 651820
#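 Infectious HCVcc-Cre (~0.5 moi) was added to cells just after compound, with cells seeded 4 h earlier at 1,000 per well. Luciferase activity after 44 h culture reported infection; substrate was incubated 15 min at room temperature before reading.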
# HCMV inh: inhibitors of human cytomegalovirus; activity change, negative = inhibition, % at 57.5 µM; AID 1259415; 410,000 tested, 4.5% active; HFF cells, HCMV-luciferase reporter, 72 h; active compounds read low; in the data active = activity change below about -60%; inconclusive = no clear call, values can overlap the other calls; inactive = above about -39%
#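 Steps: HFFs plated, 16 h 37C; compounds added; HCMV-luciferase added to MOI 1 PFU/cell; 72 h 37C; OneGlo reagent, 5 min room temperature; luminescence read, normalized to controls.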
# Vaccinia mCherry: vaccinia inhibition (mCherry reporter) | AID 720579 | Potency, µM (top dose mostly 36.5 µM), usual class: inhibitors | Vaccinia virus mCherry reporter infection, fluorescence | 310,000 tested, 0.63% active; calls by dose curve; tested in A549 cells; also: nearly all actives have a fitted effect of over 35% in size
# Sm TGR inh: inhibitors of Schistosoma mansoni thioredoxin glutathione reductase; Q962Y6; purified TGR, DTNB reduction, TNB absorbance 405 nm; Potency, µM (series often up to 114 µM), hits mostly inhibitors; 360,000 tested, 3% active; AID 485364; also: nearly all actives have a fitted effect of over 60% in size
#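 First, TGR (20 nM dispensed) and NADPH were mixed with compound. Second, a 15 min room-temperature incubation followed. Third, further NADPH and then DTNB were added to start the reaction. Finally, TNB absorbance was monitored kinetically.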
# Hits are given with their value; n = inactive; u = inconclusive; x = no result given; ! = not confirmed by another sample; [ ] = dose if it differs, or a comment. An excerpt weighted towards active compounds, which were near 9.3% of everything screened. Unless noted, calls follow the shape of the dose curve; as a rule, active = well fitted curve in the direction sought with a large enough effect; inconclusive = small, poorly fitted or top-dose-only effect, or another doubt; inactive = no such curve, though single readings can be large; an effect the other way counts as inactive or inconclusive.
SMILES,VACV Venus inh,FMDV inh,HCV inhibitor,HCMV inh,Vaccinia mCherry,Sm TGR inh
Oc1cccc(-c2nnc(-c3cccc(O)c3)nn2)c1,n,8.91µM,u,n,n,x
CN1CCN(C2=C(Cl)C(=O)N(CCc3ccccc3)C2=O)CC1,x,n,u,-68,x,u
CCC(C)(C)n1nnnc1C(c1cc2cccc(C)c2[nH]c1=O)N1CCCC1 (configuration not stated),n,n,u,n,u,10µM
COc1cc(CN2CCc3ccc(NC(=O)CCc4ccccc4OC)cc3C2)ccc1O,x,n,u,n,x,12.6µM
Cc1c(Nc2ccc3nonc3c2[N+](=O)[O-])c(=O)n(-c2ccccc2)n1C,n,n,n,n,n,n
Cc1ccc2[nH]c3c(N4CCN(Cc5ccccc5)CC4)ncnc3c2c1,u,11µM,u,-107,u,n
CCN(CC)C(=O)c1cccc(-c2csc(C(C)(O)c3ccncc3)n2)c1 (configuration not stated),n,25µM,x,n,n,x
Cc1cccc(CN2C(=O)c3ccccc3Sc3ccc(C(=O)NCCc4ccccc4)cc32)c1,n,n,x,u,n,n
CC12CCC(C(=O)N(NC(=O)c3cccnc3)C1=O)C2(C)C (configuration not stated),n,n,n,n,n,n
Cc1cc(C)c(S(=O)(=O)c2ccc(F)cc2)c(C)c1,n,n,x,n,n,x
O=C(O)c1cccc(N/N=C/C2=C(Cl)c3cc(Cl)ccc3SC2)c1,x,n,n,n,x,u
CCc1cccc(CC)c1NC(=O)c1c(C)oc2ccc(O)c(CN3CCCC3)c12,n,n,x,n,n,n
C=CCc1cccc(CNc2cnc3ccccc3c2)c1O,x,n,7.9µM,n,x,n
CCOC(=O)C1=C(CSc2nc3c(cc2C#N)CN(C)CC3)OC(N)=C(C#N)C1c1ccncc1 (configuration not stated),n,n,n,n,n,u
Cc1ccccc1OCC(=O)Nc1ccc(C(=O)Nc2ccccc2C(=O)O)cc1,n,n,n,-69.9,n,u
Cc1ccc(C(=O)Nc2ccccc2-c2ccccc2)o1,n,n,n,-67.1,x,n
Cc1ccc(NC(=O)C2CCCC2)cc1Cl,n,n,n,n,n,x
CC1CCN(CCCNC(=O)c2cc(Sc3ccc(F)cc3)nc3ccccc23)CC1,n,n,x,-65,n,n
C=CCN1C(=O)c2ccc(C(=O)N3CCC(C(N)=O)CC3)cc2C1=O,x,n,n,-86.1,x,n
O=C(NCc1ccco1)c1cc2ccccc2c(=O)o1,n,n,n,n,n[1.46 µM],u
Cc1ccccc1Cc1c(C)nc2c(C(=O)NCc3ccco3)cnn2c1C,x,u,u,n,x,22.4µM
CCc1nc2ccccc2c(C(=O)OCC(=O)Nc2ccc(S(=O)(=O)N3CCOCC3)cc2)c1C,u,u,11.2µM,n,u,n
O=C(NC1CCCCC1)N(CCN1CCOCC1)Cc1cc2cc3c(cc2[nH]c1=O)OCCO3,x,n,n,u,x,n
Cc1nn2c(c1-c1ccccc1)NC1=C(C(=O)CCC1)C2c1ccccc1 (configuration not stated),x,n,n,n,x,n
Cc1c(C(=O)N2C[C@@H](C)O[C@@H](C)C2)oc2c(F)cccc12,x,n,n,n,x,n
SMILES,VACV Venus inh,FMDV inh,HCV inhibitor,HCMV inh,Vaccinia mCherry,Sm TGR inh
O=C(CCl)N(C1CCCC1)C1CCS(=O)(=O)C1 (configuration not stated),u,n,u,-83.1,u,15.8µM
O=[N+]([O-])c1ccc(CN2CC(N3CCCC3)CS2(=O)=O)cc1 (configuration not stated),n,n,x,n,n,x
CN(c1ccc(OCC(=O)N2CCOCC2)cc1)S(=O)(=O)c1ccc(F)cc1,n,n,n,n,n,n
C=CCn1c(C)cc(C(=O)Cn2c(C(C)O)nc3ccccc32)c1C (configuration not stated),n,u,n,-65.8,n,n
O=C(O)c1ccc(Nc2nc3ccc(Cl)cc3[nH]2)cc1,n,n,2.82µM,n,n,n
CC(=O)Nc1ccc(N(C(=O)c2ccco2)C(C(=O)NC2CCCCC2)c2ccccc2)cc1 (configuration not stated),n,n,n,-63.8,n,n
COc1ccc(CCNC(=O)C(=O)NCC(c2cccs2)S(=O)(=O)c2ccc(C)cc2)cc1 (configuration not stated),n,20µM,x,n,n,n
CC1CCC(C(C)C)C(OCC(O)CNC(C)(C)C)C1 (configuration not stated),n,n,n,-75.8,n,n
CN(C(=O)CSc1nc2ccc(Br)cc2c(=O)n1Cc1ccco1)C1CCS(=O)(=O)C1 (configuration not stated),n,n,u,n,n,n
CN(C)CC(CCCCC(CN(C)C)C(=O)c1ccccc1)C(=O)c1ccccc1 (configuration not stated),x,u,8.91µM,u,x,n
Nc1c(Cl)ncnc1N/N=C/c1ccncc1,n,n,n,n,n,45µM
O=C(CCl)c1ccc2c(c1)CCN2C(=O)C1CC1,x,x,x,x,x,7.08µM
O=c1[nH][nH]c2c([N+](=O)[O-])ccc(F)c12,x,x,x,-61.5,x,x
C=CCOc1ccc(C(=O)c2ccccc2)c(OCC(=O)NC2(C#N)CCCC2)c1,n,n,u,n,n,n
C/C=C/c1ccc(O)c(OC)c1,n,n,n,n,n,n
COc1ccc(NC(=O)C2(C)CCN2Cc2ccccc2OC(F)F)cc1OC (configuration not stated),n,n,x,n,n,x
CC(C)n1ncc2c(C(=O)N3CCN(Cc4ccc(Br)s4)CC3)cc(C3CC3)nc21,x,n,10µM,n,x,n
COc1ccc(OC)c(-n2c(O)c(C=Nc3c(C)n(C)n(-c4ccccc4)c3=O)c(=O)[nH]c2=S)c1,n,n,n,n,n,u
Cc1ccc(OCC(=O)Nc2ccc(C)c(S(=O)(=O)N3CCCCCC3)c2)c([N+](=O)[O-])n1,u,u,u,n,u,n
Cc1ccc(N=C2SC(C(=O)NCCc3ccccc3)CC(=O)N2C)cc1C (configuration not stated),n,n,n,n,n,n
COc1ccc(CC(=O)OCC(=O)Nc2c(C)n(C)n(-c3ccccc3)c2=O)cc1,n,n,n,u,x,n
CC(=O)Nc1ccc(NC(=O)c2cc(-c3cc(C)cc(C)c3O)n[nH]2)cc1,x,n,8.9µM,u,x,n
Cc1cc(Cl)ccc1NC(=O)CCS(=O)(=O)c1cc2c(cc1C)NC(=O)CO2,n,n,x,n,n,n
CCOc1ccc(CN2CCC(Cc3ccccc3)CC2)cc1,x,n,u,n,x,n
Cc1ccc(NC(=O)C2CCN(c3nc4ccccc4nc3C(F)(F)F)CC2)cc1F,n,u,x,n,n,n
Cc1ccc(C(=O)N2CCN(Cc3ccc4c(c3)OCO4)CC2)o1,n,n,n,n,n,n
COc1ccc(/C=C/C(=O)C(C(N)=O)=C2SCCS2)cc1,n,n,n,-100.6,u,n
